Reference: PubChem BioAssay (NCATS)
Values joined by “and” are separate entries in the source; they are usually repeats but may differ in a detail not shown here. Equal entries are not always repeated. Results filed as inconclusive are left out. Where a call stands in place of a potency, no number is given. More than one record can exist for a structure, and the calls need not agree. Active and inactive are the calls of the source. Unless noted, calls follow the shape of the dose curve; as a rule, active = well fitted curve in the direction sought with a large enough effect; inconclusive = small, poorly fitted or top-dose-only effect, or another doubt; inactive = no such curve, though single readings can be large; an effect the other way counts as inactive or inconclusive.

Legend:
[1] = AP1 Signaling Pathway (AID 357; active = well fitted curve in either direction with a large enough effect, not every such curve was filed as active;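 also: ME-180 reporter cells stimulated with EGF at its EC50 level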)
Procedure, shortened: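 Beta-lactamase reporter under AP-1 response element, ME-180 background. Stimulus: EC50 EGF. Compound exposure 5 h, 37 °C. Detection: CCF4, 2.5 h RT, 460/530 nm. Values: AC50 from titration.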

[2] = molecular target: Cytochrome P450 1A2 (Homo sapiens) (UniProt P05177); experiment: p450-cyp1a2 (AID 410; calls by dose curve; also: potency is read from the fitted curve at half-maximal effect)
Procedure, shortened: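 20nM CYP1A2 with 100uM Luciferin-ME (at Km) in 100mM KPO4; compound preincubated 10 min, NADPH regeneration added, 60 min at room temperature. Luciferin quantified by luminescence after detection reagent; normalized to 57 uM furafylline.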

[3] = NFAT Signaling Pathway (AID 444; active = well fitted curve in either direction with a large enough effect, not every such curve was filed as active;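 also: carbachol stimulus at about its EC50 of 1 µM final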); conditions: Jurkat NFAT-bla M1, carbachol, beta-lactamase ratio, 5 h; at 38 µM (top of the series)
Procedure, shortened: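 Read-out: CCF4 FRET ratio (460 nm/530 nm) after 1 h RT dye loading, used for %activity and AC50 from titration series. Cells: Jurkat NFAT-β-lactamase/M1 line, treated with compound plus 1 uM carbachol for 5 h, 37 °C.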

[4] = Stat Signaling Pathway (AID 446; active = well fitted curve in either direction with a large enough effect, not every such curve was filed as active;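 also: ME-180 cervical cancer cells given 40 pM IL-6 alongside compound; SIE-controlled beta-lactamase reporter measured as 460/530 nm FRET emission ratio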)
Procedure, shortened: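 Screening format detects activators and inhibitors alike: ME-180 SIE-bla cells stimulated at 40 pM IL-6 for 5 hrs with compound, then dual-emission beta-lactamase read at 405 nm excitation.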

[5] = molecular target: Mitogen-activated protein kinase 10 (Mus musculus) (UniProt Q61831); experiment: JNK3 AlphaScreen Assay (AID 530; active = well fitted curve in either direction with a large enough effect, not every such curve was filed as active;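 also: kinase came from lysate of stimulated human HepG2 cells; signal reports phosphorylation of biotinylated GST-cJun 1-79 at Ser73 with 10 µM ATP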)
Procedure, shortened: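 Compound titrations were preincubated 15 minutes at room temperature with substrate, antibody and pre-activated JNK3-containing HepG2 lysate. Reactions were started with 10 uM ATP and stopped with EDTA-containing bead buffer for AlphaScreen detection.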

[6] = molecular target: 3',5'-cyclic-AMP phosphodiesterase 4B (Homo sapiens) (UniProt Q07343); experiment: qHTS Assay for Inhibitors of PDE-IV (AID 607; active = well fitted activation curve with a large enough effect in the main read-out, with a control signal flat, not every such curve was filed as active)
Procedure, shortened: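 The readout is membrane depolarisation from a cAMP-sensing CNG channel, detected with a potential dye at ex 535/em 590. Cells were HEK293-derived (endogenous PDE-IV) at 1000 cells/well, titrated up to 22.9 uM final.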

[7] = molecular target: Guanine nucleotide-binding protein G(i) subunit alpha-1 (Homo sapiens) (UniProt P63096); experiment: qHTS Assay for Inhibitors of RGS12 GoLoco Motif Activity (Green Fluorophore) (AID 879);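 also: negative values mean loss of peptide binding seen as reduced polarization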
Procedure, shortened: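 Fluorescence polarization assay: 50 nM Gαi1 with 10 nM FITC-labeled RGS12 GoLoco peptide in 10 mM Tris pH 7.5, 150 mM NaCl, 0.1 mM GDP, 0.05% NP40, 10 min at room temperature with compound.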

[8] = molecular target: Cytochrome P450 2D6 (Homo sapiens) (UniProt P10635); experiment: qHTS Assay for Inhibitors and Substrates of Cytochrome P450 2D6 (AID 891); also: potency is read from the fitted curve at half-maximal effect; nearly all actives have a fitted effect of over 60% in size
Procedure, shortened: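 Human CYP2D6 (5 nM) with 30 uM Luciferin-ME EGE (at Km) in 100 mM KPO4, compound preincubated 10 min, then NADPH regeneration system for 60 min at room temperature. Luciferin read by luminescence; normalized to 1.43 uM quinidine.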

[9] = molecular target: Cytochrome P450 2C19 (Homo sapiens) (UniProt P33261); experiment: qHTS Assay for Inhibitors and Substrates of Cytochrome P450 2C19 (AID 899); also: nearly all actives have a fitted effect of over 60% in size; also: potency is read from the fitted curve at half-maximal effect
Procedure, shortened: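 5nM enzyme + 10uM Luciferin-H EGE (=KM), 50mM KPO4; cpd pin-transferred, 10 min 37C; NADPH regen, 60 min 37C; stopped w/ luciferin detection reagent, 20 min; luminescence. Normalized to 57uM ketoconazole (AC100).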

[10] = qHTS Assay for Identification of Small Molecule Agonists for Thrombopoietin (TPO) Signaling Pathway (AID 917)
Procedure, shortened: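 IL-3-dependent murine pro-B Ba/F3 cells, stably transfected with human TPO receptor and GpIIb-promoter luciferase, are incubated 24 hrs at 37 C with test compound and 26 pM TPO; luciferase signal is read after 10 min at room temperature.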

[11] = molecular target: Muscarinic acetylcholine receptor M1 (Rattus norvegicus) (UniProt P08482); experiment: qHTS Assay for Antagonists of Acetylcholine Muscarinic M1 Receptor: Kinetic Measurement of Intracellular Calcium Response (AID 943); also: nearly all actives have a fitted effect of over 75% in size
Procedure, shortened: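 CHO cells expressing rat M1 receptor, Fluo-4 loaded, preincubated 10 min with compound, then stimulated with EC80 carbachol (100 nM final). Kinetic calcium fluorescence over 4 min; response taken as peak over basal signal.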

[12] = molecular target: Muscarinic acetylcholine receptor M1 (Rattus norvegicus) (UniProt P08482); experiment: qHTS Assay for Antagonists of Acetylcholine Muscarinic M1 Receptor: Measurement of IP-One Response (AID 944); also: nearly all actives have a fitted effect of over 75% in size
Procedure, shortened: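 CHO cells stably expressing rat M1, pretreated 10 min with compound, then stimulated 30 min with carbachol at EC80 (200 nM) in LiCl-containing buffer pH 7.4; IP1 accumulation read by HTRF competition (665/620 nm).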

[13] = molecular target: Pyruvate kinase (Leishmania mexicana) (UniProt Q27686); experiment: qHTS Validation Assay for Inhibitors of Leishmania Mexicana Pyruvate Kinase (AID 945)
Procedure, shortened: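 Read-out: luminescence from PKLight stop/detection reagent, data normalized to DMSO. Reaction: 0.2 nM E451W LmPYK, 0.5 mM PEP, 0.1 mM ADP, pH 7.2, 1 h room temperature.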

[14] = molecular target: Pyruvate kinase PKM (Homo sapiens) (UniProt P14618); experiment: qHTS Assay for Activators of Human Muscle Pyruvate Kinase (AID 954; active = well fitted curve in the direction sought with a large enough effect, not every such curve was filed as active)
Procedure, shortened: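 Reaction: 0.1 nM purified PKM2 with 0.5 mM phosphoenolpyruvate and 0.1 mM ADP, room temperature, 1 h. Readout: luciferase-based ATP luminescence after stop reagent. Activators judged against a 0.3 nM enzyme column.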

[15] = molecular target: Alpha-galactosidase (Coffea arabica) (UniProt Q42656); experiment: Counterscreen for Glucocerebrosidase Inhibitors: qHTS Assay for Coffee Bean alpha-Galactosidase at pH 4.5 (AID 957)
Procedure, shortened: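 Coffee bean enzyme (2 nM) with 80 uM 4-methylumbelliferyl alpha-D-galactopyranoside in 50 mM citric acid, 0.005% Tween-20, pH 4.5, 20 min at room temperature; compounds 0.7 nM–77 uM. Stopped at pH 10, fluorescence 365/440 nm; AC50 from Hill fits.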

[16] = molecular target: Alpha-galactosidase A (Homo sapiens) (UniProt P06280); experiment: Counterscreen for Glucocerebrosidase Inhibitors: qHTS Assay for Human alpha-Galactosidase at pH 4.5 (AID 992)
Procedure, shortened: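 Concentration-response curves (0.7 nM to 77 uM final) were modeled with the Hill equation to give AC50. Reactions: 2 nM enzyme, 80 uM fluorogenic alpha-galactoside, pH 4.5 citric acid buffer, 20 min, room temperature.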

[17] = molecular target: alpha-glucosidase (Oryza sativa, rice) (UniProt Q653V4); experiment: Counterscreen for Glucocerebrosidase Inhibitors: qHTS Assay for Rice alpha-Glucosidase at pH 5.0 (AID 997)
Procedure, shortened: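 Rice alpha-glucosidase (4 nM final) with 400 uM 4-methylumbelliferyl-alpha-D-glucopyranoside in citrate buffer pH 5.0, 20 min at room temperature, stopped at pH 10; fluorescence 365/440 nm, compounds 0.7 nM–77 uM, AC50 from Hill fits.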

[18] = molecular target: Alpha-galactosidase (Coffea arabica) (UniProt Q42656); experiment: Counterscreen for Glucocerebrosidase Inhibitors: qHTS Assay for Coffee Bean alpha-Galactosidase at pH 5.9 (AID 998)
Procedure, shortened: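 Compounds were titrated from 0.7 nM to 77 uM against green coffee bean alpha-galactosidase (2 nM) using 80 uM fluorogenic 4-methylumbelliferyl substrate. After 20 min at room temperature, reactions were stopped at pH 10 and read by fluorescence.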

[19] = molecular target: DNA dC->dU-editing enzyme APOBEC-3G (Homo sapiens) (UniProt Q9HC16); experiment: qHTS for inhibitors of Vif-A3G interactions: Validation (AID 588379)
Procedure, shortened: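 HeLa cells stably expressing Vif and A3G-eYFP, 700 cells/well, incubated overnight at 37 deg C, then exposed to compound overnight at 37 deg C. Inhibition of Vif-mediated degradation read as increased yellow fluorescence (Ex 488/Em 500-530) by laser-scanning cytometry.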

[20] = Primary qHTS for small molecule stabilizers of the endoplasmic reticulum resident proteome: Secreted ER Calcium Modulated Protein (SERCaMP) assay (AID 1508630)
Procedure, shortened: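 GLuc-SERCaMP-expressing SH-SY5Y cells, pretreated 16 h with compound, are challenged with thapsigargin to empty ER calcium stores; after 4 h, coelenterazine is added directly to the medium and luminescence is imaged.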

Chain of 3',5'-cyclic-AMP phosphodiesterase 4B (Homo sapiens) (Q07343 whole entry, looked up): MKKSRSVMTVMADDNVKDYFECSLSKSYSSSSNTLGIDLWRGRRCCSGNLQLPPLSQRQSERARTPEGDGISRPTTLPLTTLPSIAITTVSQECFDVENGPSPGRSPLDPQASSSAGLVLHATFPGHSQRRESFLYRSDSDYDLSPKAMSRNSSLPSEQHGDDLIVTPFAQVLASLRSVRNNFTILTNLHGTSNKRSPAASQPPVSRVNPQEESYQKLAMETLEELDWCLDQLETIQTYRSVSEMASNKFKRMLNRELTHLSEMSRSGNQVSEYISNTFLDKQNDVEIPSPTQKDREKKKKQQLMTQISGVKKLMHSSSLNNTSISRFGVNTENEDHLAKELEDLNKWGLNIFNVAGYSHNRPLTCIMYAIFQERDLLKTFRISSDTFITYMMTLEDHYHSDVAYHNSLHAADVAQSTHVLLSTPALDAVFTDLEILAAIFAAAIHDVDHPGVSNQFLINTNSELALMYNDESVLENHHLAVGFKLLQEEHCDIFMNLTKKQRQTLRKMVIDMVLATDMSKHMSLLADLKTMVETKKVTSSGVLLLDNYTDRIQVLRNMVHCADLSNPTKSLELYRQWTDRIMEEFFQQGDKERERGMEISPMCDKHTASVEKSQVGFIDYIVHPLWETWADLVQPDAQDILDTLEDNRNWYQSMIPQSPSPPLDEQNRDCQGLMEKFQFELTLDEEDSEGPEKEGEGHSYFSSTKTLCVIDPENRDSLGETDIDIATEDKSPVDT
Chain of Muscarinic acetylcholine receptor M1 (Rattus norvegicus) (P08482 whole entry, looked up): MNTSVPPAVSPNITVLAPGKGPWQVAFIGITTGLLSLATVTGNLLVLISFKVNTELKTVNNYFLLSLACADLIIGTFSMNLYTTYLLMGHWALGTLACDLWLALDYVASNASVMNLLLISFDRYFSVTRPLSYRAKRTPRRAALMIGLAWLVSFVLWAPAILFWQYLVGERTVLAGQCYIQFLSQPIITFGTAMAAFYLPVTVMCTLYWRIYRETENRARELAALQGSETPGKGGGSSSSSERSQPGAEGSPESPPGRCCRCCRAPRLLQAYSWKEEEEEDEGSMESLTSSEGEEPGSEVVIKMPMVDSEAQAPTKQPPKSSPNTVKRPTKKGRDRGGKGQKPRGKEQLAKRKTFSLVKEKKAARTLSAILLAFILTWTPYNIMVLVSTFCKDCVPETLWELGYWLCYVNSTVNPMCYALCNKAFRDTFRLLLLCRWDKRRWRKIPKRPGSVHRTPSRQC
Chain of Alpha-galactosidase (Coffea arabica) (Q42656 whole entry, looked up): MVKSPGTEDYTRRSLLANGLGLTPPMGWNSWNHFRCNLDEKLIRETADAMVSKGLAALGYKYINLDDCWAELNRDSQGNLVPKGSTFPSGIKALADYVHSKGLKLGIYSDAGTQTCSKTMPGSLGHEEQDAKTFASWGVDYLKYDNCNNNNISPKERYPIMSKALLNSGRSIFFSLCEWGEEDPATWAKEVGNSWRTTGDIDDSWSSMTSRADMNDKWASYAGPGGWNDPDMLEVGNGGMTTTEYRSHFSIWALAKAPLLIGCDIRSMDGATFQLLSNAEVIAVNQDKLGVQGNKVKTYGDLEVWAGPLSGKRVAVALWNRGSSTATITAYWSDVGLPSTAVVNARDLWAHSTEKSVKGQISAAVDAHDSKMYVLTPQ
Chain of Cytochrome P450 2D6 (Homo sapiens) (P10635 whole entry, looked up): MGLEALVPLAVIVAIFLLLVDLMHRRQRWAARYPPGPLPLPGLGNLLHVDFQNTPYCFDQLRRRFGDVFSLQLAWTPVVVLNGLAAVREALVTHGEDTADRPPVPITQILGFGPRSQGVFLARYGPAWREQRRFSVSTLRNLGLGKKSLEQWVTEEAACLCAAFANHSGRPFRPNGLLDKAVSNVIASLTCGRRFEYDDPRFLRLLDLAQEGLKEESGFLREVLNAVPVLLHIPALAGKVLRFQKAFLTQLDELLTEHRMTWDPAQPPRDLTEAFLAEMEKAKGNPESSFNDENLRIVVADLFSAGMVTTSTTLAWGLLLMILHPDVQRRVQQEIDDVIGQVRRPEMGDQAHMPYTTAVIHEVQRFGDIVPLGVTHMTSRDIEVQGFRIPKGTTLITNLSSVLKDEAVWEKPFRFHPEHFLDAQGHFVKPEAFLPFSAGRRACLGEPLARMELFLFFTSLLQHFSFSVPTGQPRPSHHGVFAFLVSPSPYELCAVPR
Chain of Cytochrome P450 2C19 (Homo sapiens) (P33261 whole entry, looked up): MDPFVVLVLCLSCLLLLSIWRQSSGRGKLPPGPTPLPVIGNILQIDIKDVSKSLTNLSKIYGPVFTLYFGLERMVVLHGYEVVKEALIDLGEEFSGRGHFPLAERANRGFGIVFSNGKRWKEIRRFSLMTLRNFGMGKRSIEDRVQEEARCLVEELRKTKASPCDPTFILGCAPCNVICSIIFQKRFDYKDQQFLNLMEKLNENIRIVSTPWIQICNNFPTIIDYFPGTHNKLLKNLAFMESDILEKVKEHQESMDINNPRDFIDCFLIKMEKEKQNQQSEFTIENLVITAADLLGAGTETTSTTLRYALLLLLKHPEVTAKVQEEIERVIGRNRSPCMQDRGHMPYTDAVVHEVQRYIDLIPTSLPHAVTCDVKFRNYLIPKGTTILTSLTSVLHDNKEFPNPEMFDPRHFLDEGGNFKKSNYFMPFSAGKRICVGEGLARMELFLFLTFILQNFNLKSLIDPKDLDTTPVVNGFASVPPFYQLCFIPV
Chain of Pyruvate kinase (Leishmania mexicana) (Q27686 2-499 E452W): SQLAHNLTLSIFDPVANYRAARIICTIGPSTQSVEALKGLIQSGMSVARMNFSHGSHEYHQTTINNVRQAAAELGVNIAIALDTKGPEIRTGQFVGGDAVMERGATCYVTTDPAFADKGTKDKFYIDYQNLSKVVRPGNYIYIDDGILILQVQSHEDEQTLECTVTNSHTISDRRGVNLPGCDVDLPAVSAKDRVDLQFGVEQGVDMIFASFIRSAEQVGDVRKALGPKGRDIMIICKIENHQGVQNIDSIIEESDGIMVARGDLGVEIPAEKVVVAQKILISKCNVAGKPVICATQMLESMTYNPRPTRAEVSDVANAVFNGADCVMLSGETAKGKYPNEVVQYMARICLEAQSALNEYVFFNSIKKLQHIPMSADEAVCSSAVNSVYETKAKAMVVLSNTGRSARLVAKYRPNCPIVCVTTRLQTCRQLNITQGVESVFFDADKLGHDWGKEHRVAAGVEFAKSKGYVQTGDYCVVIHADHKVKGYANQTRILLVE
Chain of DNA dC->dU-editing enzyme APOBEC-3G (Homo sapiens) (Q9HC16 whole entry, looked up): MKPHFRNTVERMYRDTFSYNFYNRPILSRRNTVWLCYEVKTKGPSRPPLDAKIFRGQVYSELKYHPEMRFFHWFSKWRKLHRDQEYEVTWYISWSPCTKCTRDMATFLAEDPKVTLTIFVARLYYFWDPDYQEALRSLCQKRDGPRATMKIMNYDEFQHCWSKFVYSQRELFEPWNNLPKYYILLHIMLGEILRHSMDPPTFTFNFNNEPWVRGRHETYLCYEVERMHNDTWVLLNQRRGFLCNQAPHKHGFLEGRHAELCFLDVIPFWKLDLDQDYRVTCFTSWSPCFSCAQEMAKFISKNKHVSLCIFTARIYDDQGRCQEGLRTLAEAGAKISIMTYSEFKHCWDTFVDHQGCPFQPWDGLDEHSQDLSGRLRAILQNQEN
Chain of Alpha-galactosidase A (Homo sapiens) (P06280 whole entry, looked up): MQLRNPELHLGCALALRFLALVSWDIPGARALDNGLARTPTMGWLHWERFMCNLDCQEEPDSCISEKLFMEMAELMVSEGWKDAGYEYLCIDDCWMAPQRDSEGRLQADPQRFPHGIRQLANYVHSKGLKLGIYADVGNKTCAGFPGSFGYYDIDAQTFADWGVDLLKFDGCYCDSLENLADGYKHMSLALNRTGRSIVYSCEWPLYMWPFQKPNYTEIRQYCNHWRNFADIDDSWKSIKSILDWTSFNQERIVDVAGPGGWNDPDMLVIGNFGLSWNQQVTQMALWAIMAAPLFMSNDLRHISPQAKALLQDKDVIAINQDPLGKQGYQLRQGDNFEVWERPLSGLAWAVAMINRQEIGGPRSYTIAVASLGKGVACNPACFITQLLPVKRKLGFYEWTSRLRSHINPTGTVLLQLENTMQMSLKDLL
Chain of Guanine nucleotide-binding protein G(i) subunit alpha-1 (Homo sapiens) (P63096 whole entry, looked up): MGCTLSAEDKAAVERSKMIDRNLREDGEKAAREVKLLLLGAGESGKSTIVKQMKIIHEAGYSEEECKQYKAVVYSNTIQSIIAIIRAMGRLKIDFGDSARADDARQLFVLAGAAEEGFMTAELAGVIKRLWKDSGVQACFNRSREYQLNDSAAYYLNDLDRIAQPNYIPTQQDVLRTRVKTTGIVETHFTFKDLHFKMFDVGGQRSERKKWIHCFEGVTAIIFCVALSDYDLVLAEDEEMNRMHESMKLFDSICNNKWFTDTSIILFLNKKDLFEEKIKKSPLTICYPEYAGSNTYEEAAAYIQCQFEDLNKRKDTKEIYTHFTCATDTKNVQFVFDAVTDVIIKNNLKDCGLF
Chain of Pyruvate kinase PKM (Homo sapiens) (P14618 whole entry, looked up): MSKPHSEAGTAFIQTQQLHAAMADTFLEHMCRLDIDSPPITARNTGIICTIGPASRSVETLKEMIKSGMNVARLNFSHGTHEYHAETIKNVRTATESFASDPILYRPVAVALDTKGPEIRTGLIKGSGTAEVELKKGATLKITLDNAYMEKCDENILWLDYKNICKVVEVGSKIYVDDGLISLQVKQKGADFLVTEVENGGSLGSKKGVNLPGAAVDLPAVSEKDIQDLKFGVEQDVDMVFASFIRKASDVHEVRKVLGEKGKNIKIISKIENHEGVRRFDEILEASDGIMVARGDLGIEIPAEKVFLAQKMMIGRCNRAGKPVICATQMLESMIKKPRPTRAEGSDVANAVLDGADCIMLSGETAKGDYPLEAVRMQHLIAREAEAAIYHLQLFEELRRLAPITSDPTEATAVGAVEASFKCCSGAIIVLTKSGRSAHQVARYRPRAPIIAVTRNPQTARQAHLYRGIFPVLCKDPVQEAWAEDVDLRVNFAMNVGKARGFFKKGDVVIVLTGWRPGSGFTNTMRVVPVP

SMILES: O=C1NCN(c2ccccc2)C12CCN(C[C@H]1COc3ccccc3O1)CC2
- outcome [1]: inactive
- Potency [2]: 12.6 µM (active)
- activity change, negative = inhibition [3]: 1.71% (inactive)
- outcome [4]: inactive
- outcome [5]: inactive
- Potency [6]: inactive
- outcome [7]: inactive
- Potency [8]: 126 nM (active) and 63.1 nM (active)
- Potency [9]: inactive and 7.94 µM (active)
- outcome [10]: inactive
- Potency [11]: inactive
- Potency [12]: inactive
- outcome [13]: inactive
- outcome [14]: inactive
- outcome [15]: inactive
- outcome [16]: inactive
- outcome [17]: inactive
- outcome [18]: inactive
- Potency [19]: inactive
- Potency [20]: inactive
